Measured values: the supplement of paper PMC11732987, “Enantioselective OTUD7B fragment discovery through chemoproteomics screening and high-throughput optimisation” (Communications Chemistry, 2025)

Assays:
Assay in all cases: log2 ratio of Biotin-Ahx-Ub-VS probe labelling (fragment/DMSO); higher = less target engagement (more negative = stronger competition), active = hit call of the paper (q ≤ 0.05, log2 ratio ≤ -1)
Details in all cases: compound concentration: 200 uM; treatment time: 3 h
USP19 = target: T1, USP19 (UniProt O94966)
T1 sequence (whole entry): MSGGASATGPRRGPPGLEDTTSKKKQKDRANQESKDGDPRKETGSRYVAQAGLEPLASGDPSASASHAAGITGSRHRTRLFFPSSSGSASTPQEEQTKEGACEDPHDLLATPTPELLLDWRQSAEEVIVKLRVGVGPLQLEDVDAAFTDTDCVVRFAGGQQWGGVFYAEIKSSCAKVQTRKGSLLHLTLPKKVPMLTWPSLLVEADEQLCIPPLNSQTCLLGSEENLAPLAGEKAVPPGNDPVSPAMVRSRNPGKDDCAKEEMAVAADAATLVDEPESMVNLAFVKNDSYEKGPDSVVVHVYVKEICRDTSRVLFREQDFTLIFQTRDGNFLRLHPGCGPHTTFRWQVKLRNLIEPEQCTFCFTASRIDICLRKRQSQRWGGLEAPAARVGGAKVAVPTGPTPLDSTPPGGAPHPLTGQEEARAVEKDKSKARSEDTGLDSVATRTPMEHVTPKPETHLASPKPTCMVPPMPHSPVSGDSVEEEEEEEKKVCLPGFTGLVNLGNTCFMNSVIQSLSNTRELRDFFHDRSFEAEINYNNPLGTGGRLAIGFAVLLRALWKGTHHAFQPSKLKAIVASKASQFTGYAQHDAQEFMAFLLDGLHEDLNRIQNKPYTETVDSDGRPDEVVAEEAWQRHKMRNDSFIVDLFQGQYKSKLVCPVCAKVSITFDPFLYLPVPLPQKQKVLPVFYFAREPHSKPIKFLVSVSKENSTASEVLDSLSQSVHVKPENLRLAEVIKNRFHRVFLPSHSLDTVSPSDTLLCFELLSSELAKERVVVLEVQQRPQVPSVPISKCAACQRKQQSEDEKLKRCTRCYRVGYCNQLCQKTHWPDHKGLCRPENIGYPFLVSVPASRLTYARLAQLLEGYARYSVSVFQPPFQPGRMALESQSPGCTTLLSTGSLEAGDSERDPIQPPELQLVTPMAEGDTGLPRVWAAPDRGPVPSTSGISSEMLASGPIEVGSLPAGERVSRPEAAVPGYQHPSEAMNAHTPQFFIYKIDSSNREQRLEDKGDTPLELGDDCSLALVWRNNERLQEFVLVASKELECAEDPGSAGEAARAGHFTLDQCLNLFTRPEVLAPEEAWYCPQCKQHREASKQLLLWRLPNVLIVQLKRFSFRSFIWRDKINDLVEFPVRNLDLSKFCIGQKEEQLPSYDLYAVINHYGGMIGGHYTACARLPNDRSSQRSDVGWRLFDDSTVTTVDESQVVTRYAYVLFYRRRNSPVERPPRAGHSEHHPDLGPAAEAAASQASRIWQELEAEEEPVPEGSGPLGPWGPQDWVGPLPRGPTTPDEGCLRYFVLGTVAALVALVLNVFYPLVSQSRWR
Outline: (§1)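 Each value is an average log2 ratio of fragment to vehicle, tested by unpaired t-test. The underlying Spectronaut label-free quantities were global-median-normalised, and only proteins with ≥2 unique peptides were included. Triplicate HEK293T lysate samples (495 µg) were exposed to fragment at 200 µM or vehicle for 3 h, then to Biotin-Ahx-Ub-VS at 0.5 µM final for 1 h, before NeutrAvidin enrichment of labelled DUBs, LysC and trypsin digestion, and diaPASEF LC-MS/MS.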

USP24 = USP24 (UniProt Q9UPU5)
USP24, sequence (Q9UPU5 whole entry): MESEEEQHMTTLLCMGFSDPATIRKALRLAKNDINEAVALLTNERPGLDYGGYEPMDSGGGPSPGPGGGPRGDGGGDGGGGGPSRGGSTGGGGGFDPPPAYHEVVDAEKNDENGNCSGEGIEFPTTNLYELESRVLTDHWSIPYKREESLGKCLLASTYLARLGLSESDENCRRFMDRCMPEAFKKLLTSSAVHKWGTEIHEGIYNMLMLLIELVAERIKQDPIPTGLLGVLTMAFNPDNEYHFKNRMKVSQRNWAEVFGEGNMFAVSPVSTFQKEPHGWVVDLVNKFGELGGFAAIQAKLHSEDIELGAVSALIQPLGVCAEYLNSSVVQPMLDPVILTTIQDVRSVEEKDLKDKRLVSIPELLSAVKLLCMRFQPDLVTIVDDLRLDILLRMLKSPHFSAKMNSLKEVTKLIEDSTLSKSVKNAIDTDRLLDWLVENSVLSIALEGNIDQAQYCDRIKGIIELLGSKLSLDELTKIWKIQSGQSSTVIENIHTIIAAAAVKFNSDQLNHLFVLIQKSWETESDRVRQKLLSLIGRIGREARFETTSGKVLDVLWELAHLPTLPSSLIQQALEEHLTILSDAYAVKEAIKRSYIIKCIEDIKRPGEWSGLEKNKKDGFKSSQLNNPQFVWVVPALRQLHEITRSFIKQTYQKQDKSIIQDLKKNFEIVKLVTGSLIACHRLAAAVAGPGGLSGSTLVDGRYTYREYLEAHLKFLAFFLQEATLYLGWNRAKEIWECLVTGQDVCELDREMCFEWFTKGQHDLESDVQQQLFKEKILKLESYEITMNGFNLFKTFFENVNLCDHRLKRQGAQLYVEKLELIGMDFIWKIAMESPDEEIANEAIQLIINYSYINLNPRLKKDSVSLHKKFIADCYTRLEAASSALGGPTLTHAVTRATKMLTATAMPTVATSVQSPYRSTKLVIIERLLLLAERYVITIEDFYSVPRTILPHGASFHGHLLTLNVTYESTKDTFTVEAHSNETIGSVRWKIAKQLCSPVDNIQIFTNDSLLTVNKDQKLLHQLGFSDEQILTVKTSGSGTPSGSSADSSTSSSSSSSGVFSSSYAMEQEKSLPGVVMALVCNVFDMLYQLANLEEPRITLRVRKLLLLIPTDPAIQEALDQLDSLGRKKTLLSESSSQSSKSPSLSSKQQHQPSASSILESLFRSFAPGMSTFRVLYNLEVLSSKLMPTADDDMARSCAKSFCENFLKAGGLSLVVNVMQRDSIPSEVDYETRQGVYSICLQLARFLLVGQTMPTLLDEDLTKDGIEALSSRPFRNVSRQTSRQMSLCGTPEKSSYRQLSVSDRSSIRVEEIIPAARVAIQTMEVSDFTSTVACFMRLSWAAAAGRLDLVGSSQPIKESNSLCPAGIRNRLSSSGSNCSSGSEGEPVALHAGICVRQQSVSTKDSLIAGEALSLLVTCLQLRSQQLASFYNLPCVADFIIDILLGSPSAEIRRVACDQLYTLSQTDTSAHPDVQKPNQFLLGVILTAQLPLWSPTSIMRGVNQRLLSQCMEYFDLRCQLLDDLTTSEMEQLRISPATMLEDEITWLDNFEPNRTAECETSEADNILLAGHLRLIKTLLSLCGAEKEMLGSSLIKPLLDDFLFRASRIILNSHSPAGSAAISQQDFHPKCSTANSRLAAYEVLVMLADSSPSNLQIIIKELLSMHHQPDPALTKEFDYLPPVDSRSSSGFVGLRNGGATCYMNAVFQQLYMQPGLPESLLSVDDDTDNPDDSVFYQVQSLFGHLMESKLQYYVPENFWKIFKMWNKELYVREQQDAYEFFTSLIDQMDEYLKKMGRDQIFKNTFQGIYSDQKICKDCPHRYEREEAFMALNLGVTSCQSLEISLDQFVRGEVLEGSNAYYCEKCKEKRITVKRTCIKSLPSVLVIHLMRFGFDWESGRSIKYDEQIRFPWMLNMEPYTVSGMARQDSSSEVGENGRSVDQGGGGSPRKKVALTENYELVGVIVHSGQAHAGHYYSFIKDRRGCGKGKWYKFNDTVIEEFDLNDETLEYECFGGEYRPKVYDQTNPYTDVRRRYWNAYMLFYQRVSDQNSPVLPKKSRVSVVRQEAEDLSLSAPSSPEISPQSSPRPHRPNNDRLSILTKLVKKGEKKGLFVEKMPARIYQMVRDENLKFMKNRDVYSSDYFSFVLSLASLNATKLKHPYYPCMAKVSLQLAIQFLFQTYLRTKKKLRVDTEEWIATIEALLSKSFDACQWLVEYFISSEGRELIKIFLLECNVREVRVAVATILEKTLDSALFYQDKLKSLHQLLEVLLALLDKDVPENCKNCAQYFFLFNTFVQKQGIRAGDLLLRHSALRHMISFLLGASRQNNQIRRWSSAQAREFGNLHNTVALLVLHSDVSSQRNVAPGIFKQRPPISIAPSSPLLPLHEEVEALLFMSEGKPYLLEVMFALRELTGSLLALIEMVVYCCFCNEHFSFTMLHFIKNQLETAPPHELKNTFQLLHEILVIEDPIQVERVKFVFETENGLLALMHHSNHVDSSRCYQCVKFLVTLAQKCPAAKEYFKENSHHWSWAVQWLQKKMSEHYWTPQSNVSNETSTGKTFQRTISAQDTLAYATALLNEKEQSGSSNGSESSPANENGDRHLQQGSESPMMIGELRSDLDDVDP
Outline: as §1

USP25 = target: T2, USP25 (UniProt Q9UHP3)
T2 sequence (whole entry): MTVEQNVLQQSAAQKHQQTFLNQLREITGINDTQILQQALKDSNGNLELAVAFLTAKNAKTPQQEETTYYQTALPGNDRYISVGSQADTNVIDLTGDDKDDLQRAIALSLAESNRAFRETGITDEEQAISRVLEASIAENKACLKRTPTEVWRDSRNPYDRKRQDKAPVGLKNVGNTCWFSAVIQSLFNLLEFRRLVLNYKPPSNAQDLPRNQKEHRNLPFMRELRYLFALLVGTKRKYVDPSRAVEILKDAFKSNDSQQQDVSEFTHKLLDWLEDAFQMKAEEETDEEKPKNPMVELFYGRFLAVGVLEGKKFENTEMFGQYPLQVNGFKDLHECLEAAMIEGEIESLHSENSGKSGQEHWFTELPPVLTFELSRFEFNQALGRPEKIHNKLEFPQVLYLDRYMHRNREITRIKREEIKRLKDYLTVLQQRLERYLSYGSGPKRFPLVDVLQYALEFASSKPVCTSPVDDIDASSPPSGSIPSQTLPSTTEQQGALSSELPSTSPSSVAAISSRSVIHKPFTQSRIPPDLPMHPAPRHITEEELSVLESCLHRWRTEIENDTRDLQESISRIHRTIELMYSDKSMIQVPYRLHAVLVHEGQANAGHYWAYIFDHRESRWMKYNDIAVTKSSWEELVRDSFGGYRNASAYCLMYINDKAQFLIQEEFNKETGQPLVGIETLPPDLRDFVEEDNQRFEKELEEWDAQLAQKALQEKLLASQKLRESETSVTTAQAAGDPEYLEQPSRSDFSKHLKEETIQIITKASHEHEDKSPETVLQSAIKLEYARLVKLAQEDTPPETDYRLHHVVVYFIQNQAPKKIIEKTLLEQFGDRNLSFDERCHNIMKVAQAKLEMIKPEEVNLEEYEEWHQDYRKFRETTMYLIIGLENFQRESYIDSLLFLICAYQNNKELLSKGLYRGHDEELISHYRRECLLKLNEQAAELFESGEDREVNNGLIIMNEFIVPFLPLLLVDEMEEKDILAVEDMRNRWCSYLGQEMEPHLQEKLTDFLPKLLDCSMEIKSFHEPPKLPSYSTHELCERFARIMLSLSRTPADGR
Outline: as §1

USP28 = target: T3, USP28 (UniProt Q96RU2)
T3 sequence (whole entry): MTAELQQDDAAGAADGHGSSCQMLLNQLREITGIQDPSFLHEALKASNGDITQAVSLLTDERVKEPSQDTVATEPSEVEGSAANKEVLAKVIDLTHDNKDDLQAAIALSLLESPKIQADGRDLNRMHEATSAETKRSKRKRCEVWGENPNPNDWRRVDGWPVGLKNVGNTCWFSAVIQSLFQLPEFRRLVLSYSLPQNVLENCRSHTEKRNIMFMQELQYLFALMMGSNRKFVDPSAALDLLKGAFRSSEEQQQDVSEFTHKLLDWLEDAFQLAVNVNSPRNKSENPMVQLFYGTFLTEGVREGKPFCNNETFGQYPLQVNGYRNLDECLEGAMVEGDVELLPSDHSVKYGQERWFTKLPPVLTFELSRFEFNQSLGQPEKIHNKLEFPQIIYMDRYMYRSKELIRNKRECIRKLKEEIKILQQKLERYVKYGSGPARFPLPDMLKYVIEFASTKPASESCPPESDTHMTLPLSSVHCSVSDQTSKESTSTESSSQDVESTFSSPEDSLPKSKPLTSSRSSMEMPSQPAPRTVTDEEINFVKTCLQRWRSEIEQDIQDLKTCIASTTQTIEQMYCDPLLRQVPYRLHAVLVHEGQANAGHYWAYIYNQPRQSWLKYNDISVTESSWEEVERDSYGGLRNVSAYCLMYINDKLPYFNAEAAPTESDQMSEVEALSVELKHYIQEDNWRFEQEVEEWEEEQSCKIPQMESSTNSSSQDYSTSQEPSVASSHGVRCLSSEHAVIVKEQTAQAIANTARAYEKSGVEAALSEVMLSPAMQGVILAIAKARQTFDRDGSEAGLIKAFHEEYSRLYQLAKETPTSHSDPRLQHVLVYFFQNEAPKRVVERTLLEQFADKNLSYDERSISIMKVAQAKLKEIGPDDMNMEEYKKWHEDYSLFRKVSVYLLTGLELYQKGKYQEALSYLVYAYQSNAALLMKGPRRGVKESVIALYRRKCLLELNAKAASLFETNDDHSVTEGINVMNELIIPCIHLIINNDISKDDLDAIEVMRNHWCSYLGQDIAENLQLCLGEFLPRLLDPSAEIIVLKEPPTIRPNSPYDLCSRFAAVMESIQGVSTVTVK
Outline: as §1

Measured: log2 ratio of Biotin-Ahx-Ub-VS probe labelling

O=C(CCl)N1CCc2ccccc2C(O)C1 (centres undefined)
inactive: USP19 -0.315 | USP24 -0.483 | USP25 -0.343 | USP28 -0.698
